Data taken from PubChem BioAssay (NCI).
About 83,000 compounds went through this panel and 20% of them were active in at least one assay; those are over-represented in the sample as a whole.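 Cell lines were cultured in 96-well plates, exposed to a single compound concentration, and assessed for percent growth 48 hours later.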 Active and inactive are the calls of the source.

The molecules below were run on HOP-62 NSCLC (assay: NCI-60 one-dose screen, 48 h (100 = growth as untreated, 0 = no growth, -100 = all killed)). Details: 10 µM unless noted.
Protocol: Growth inhibition of the HOP-62 human Non-Small Cell Lung tumor cell line is measured as a screen for anti-cancer activity. Cells are grown in 96 well plates and exposed to the test compound for 48 hours. Compounds are tested at a single concentration, which is 10^-5 M for most compounds. The reported endpoint is percent growth (GI% or GIPRCNT), where numbers from 0 - 100% represent growth inhibition, and numbers from -100% - 0 represent cell death. For example, a value of 40 represents 60% growth inhibition. A value of 0 means no net growth occurred over the course of the experiment. A value of -40 indicates 40% of cells at the beginning of the experiment died by the end of the experiment. A value of -100 means all cells are dead at the end of the experiment.
NCI-60 Human Tumor Cell Lines Screen was performed using the standard one-dose NCI protocol, which is described in more detail at https://dtp.cancer.gov/discovery_development/nci-60/default.htm.
Compounds with GIPRCNT values below 10 were considered active. Activity score was based on GIPRCNT using the following formula: […]
Score is 0 for GIPRCNT values of 100 or above, 50 for GIPRCNT values of 0, and 100 for GIPRCNT values of -100.

**Q.** Which growth does the source give for `COc1cccc(Nc2nc(NCCO)c3ccccc3n2)c1` here?
**A.** 93.1% (inactive)

**Q.** For `COc1ccc(-c2nc3sc(C)cn3c2/C=C/C(=O)c2cc(OC)c(OC)c(OC)c2)cc1`, which growth is on record?
**A.** 90.1% (inactive)

**Q.** Which growth does the source give for `COC(=O)c1c2c(c(C)[n+]([O-])c1C)C(=O)C=C(NCc1ccc(F)cc1)C2=O` here?
**A.** -6.11% (active)

**Q.** For `COc1ccc(-c2cc(=O)oc3c4c(ccc23)OCN(Cc2ccc(F)cc2)C4)cc1`, which growth is on record?
**A.** 80% (inactive)

**Q.** For `Cc1nc2cc(Nc3nc(Cl)nc(Nc4ccc(F)cc4)n3)ccc2n1Cc1ccccc1`, which growth is on record?
**A.** 88.4% (inactive)

**Q.** Which growth does the source give for `Cc1nn2c(-c3nc4ccc(Cl)cc4[nH]3)c(-c3ccc(F)cc3)nc2s1` here?
**A.** 115% (inactive)

**Q.** For `COc1cccc(OC(=O)c2ccccc2)c1OC(=O)c1ccccc1`, which growth is on record?
**A.** 61.7% (inactive)

**Q.** How did the growth turn out when `O=S(=O)(Nc1ccc(Cl)c(Cl)c1)c1ccc(-c2cnc(C3CC3)o2)cc1` was run?
**A.** 24% (inactive)

**Q.** For `O=[N+]([O-])c1cc2c(cc1Br)-c1ccccc1C2`, which growth is on record?
**A.** 81.4% (inactive)

**Q.** Which growth does the source give for `COc1ccc(NC(=O)c2ccc3c(c2)nc(-c2ccc(Cl)cc2)n3-c2cc(C(C)(C)C)[nH]n2)cc1` here?
**A.** 106% (inactive)

**Q.** How did the growth turn out when `Cc1nn(-c2ccccc2)c2nc3nc4c(c(N)c3c(-c3ccc(Cl)cc3)c12)CCC4` was run?
**A.** 101% (inactive)

**Q.** Which growth does the source give for `COc1ccc(/C=C2\Oc3cc(C)c(Cl)cc3C2=O)cc1OC` here?
**A.** 111% (inactive)

**Q.** With `O=[N+]([O-])c1ccc(C=C2C(Cl)=C(Cl)C(Cl)=C2Cl)cc1` as the molecule, how does the growth read?
**A.** 78.3% (inactive)

**Q.** `C[C@@H](Oc1cc(-c2cnn(C3CC4(CNC4)C3)c2)cnc1N)c1c(Cl)ccc(F)c1Cl` was tested. Which growth did it give?
**A.** 49.9% (inactive)

**Q.** For `COc1ccc(Nc2[nH]n(C3=Nc4ccccc4Sc4ccccc43)c(=O)c2C#N)cc1`, which growth is on record?
**A.** 75.9% (inactive)

**Q.** Which growth does the source give for `O=c1c2c(=NCCN3CCCC3)cc3c(=O)n(CCCN4CCOCC4)c(=O)c4ccc(c(O)n1CCCN1CCOCC1)c2c4-3` here?
**A.** -17.3% (active)

**Q.** How did the growth turn out when `COc1ccc(/C=C(\C#N)c2ccc(OC)cc2)cc1` was run?
**A.** 67.1% (inactive)

**Q.** For `O=C(Nc1ccc(Cl)c(Cl)c1)NC(CO)(CO)CO`, which growth is on record?
**A.** 88.1% (inactive)

**Q.** `O=C1NC(=S)S/C1=C\c1cccc([N+](=O)[O-])c1` was tested. Which growth did it give?
**A.** 114% (inactive)

**Q.** For `CC(=O)Nc1ccccc1-c1n[nH]c(=O)[nH]c1=O`, which growth is on record?
**A.** 97.6% (inactive)

**Q.** For `O=C(C[Si](CC(=O)c1cccc(C(F)(F)F)c1)CC(=O)c1cccc(C(F)(F)F)c1)c1cccc(C(F)(F)F)c1`, which growth is on record?
**A.** 95.6% (inactive)

**Q.** `Nc1cccc2c(=S)c3ccccc3[nH]c12` was tested. Which growth did it give?
**A.** 82.7% (inactive)

**Q.** Which growth does the source give for `O=c1nc(NO)[nH]c(=O)n1Cc1ccc(F)cc1` here?
**A.** 107% (inactive)

**Q.** With `COc1cc2nc(SCc3cc(OC)c(OC)c(OC)c3)n(-c3ccccc3OC)c(=O)c2cc1OC` as the molecule, how does the growth read?
**A.** 93.2% (inactive)

**Q.** How did the growth turn out when `COc1ccc(S(=O)(=O)ON=C2C=C(C)C(=O)C(C)=C2)cc1` was run?
**A.** 106% (inactive)

**Q.** With `O=C1N/C(=C\c2ccccc2)c2ncccc21` as the molecule, how does the growth read?
**A.** 100% (inactive)

**Q.** `Cc1nc2cc(Nc3nc(NCCO)nc(Nc4ccc(F)cc4)n3)ccc2n1Cc1ccccc1` was tested. Which growth did it give?
**A.** 94% (inactive)

**Q.** How did the growth turn out when `CC(=O)Nc1ccc(Sc2ccc([N+](=O)[O-])o2)cc1` was run?
**A.** 68.4% (inactive)

**Q.** For `CCN1CCN(c2ccc(Nc3ncc4ccc5ncn(C(C)C)c5c4n3)nc2)CC1`, which growth is on record?
**A.** -7.69% (active)

**Q.** Which growth does the source give for `COc1ccc(-c2c(-c3cc4c(c(OC)c3OC)OCO4)noc2N)cc1` here?
**A.** 35.7% (inactive)

**Q.** How did the growth turn out when `CCN(c1ccc(C(=O)N2CCN(c3ccccc3)CC2)cc1)S(C)(=O)=O` was run?
**A.** 104% (inactive)

**Q.** `Clc1ccc(Nc2nc(Nc3ccccc3)nc(Nc3ccc(-c4cc(-c5ccc(Cl)cc5)on4)cc3)n2)cc1` was tested. Which growth did it give?
**A.** 75.6% (inactive)

**Q.** For `CCOC(=O)C(CC(c1ccccc1)N1CCCCC1)[N+](=O)[O-]` (stereo not given), which growth is on record?
**A.** 86% (inactive)

**Q.** With `O=c1[nH]c(=O)n(Cc2ccc(F)cc2)cc1F` as the molecule, how does the growth read?
**A.** 109% [50 µM] (inactive)

**Q.** For `O=C(CCc1nnc2sc(/C=C\c3ccccc3)nn12)c1nc2ccccc2[nH]1`, which growth is on record?
**A.** 75.8% (inactive)

**Q.** For `CCCCC1COc2cccc3c(SCC(=O)N(C)c4cccc5ccccc45)cc[n+]1c23` (stereo not given), which growth is on record?
**A.** 106% (inactive)

**Q.** For `CC1SC(c2ccc(Cl)cc2)N(CCc2cccs2)C1=O` (stereo not given), which growth is on record?
**A.** 15.2% (inactive)

**Q.** For `COc1ccc(OC)c2ncccc12`, which growth is on record?
**A.** 90.2% (inactive)

**Q.** With `Cc1cc(=O)oc2c1ccc1oc(C(=O)c3ccccc3)c(C)c12` as the molecule, how does the growth read?
**A.** 115% (inactive)

**Q.** Which growth does the source give for `Clc1ccccc1Nc1ccc2nnc(-c3ccncc3)n2n1` here?
**A.** 112% (inactive)
